In the library only some 27% were active in any assay of this set; here they are far more common.
Cav3 T inh: blocks human Cav3.2 T-type calcium channel; Cav3.2-expressing cells, Fluo-4 calcium fluorescence FDSS; active compounds read low; 100,000 tested, 4% active; B-score at 10 µM; O95180;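 active = single-dose well whose peak fluorescence ratio is a statistical outlier from its plate by either plate-standardised score or position-corrected B-score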
CYP2C19 inhib: inhibitors of human CYP2C19. P33261. CYP2C19 Supersomes, luciferin-H EGE luminescence, 30 min. inhibition, % at 5 µM. 96,000 tested, 21% active. AID 778;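 active = CYP2C19 inhibition above a set limit at 5 µM in the primary screen, cut at about 50% in these data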;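 also: plate controls were negative control wells for no effect and 2.5 mM tranylcypromine positive control for full effect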
Target sequence (P33261 whole entry, looked up): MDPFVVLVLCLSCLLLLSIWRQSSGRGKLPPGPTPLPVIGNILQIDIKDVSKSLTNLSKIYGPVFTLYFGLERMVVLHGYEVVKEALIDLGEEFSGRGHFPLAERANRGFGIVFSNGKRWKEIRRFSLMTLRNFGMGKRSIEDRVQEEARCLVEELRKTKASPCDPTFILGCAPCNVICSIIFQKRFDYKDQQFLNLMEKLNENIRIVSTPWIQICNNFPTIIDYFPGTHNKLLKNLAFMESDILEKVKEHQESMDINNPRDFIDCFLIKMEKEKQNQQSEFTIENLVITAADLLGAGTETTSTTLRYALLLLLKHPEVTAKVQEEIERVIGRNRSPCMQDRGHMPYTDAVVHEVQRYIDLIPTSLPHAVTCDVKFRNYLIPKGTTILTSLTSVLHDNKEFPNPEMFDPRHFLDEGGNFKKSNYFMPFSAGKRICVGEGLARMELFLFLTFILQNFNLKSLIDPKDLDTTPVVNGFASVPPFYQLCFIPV
CYP2C9 act: increases human cytochrome P450 2C9 activity. 96,000 tested, 1.4% active. P11712. recombinant CYP2C9, luciferin-H conversion, luminescence; active compounds read high; factor 1 = untreated enzyme, 0 = blocked. activation factor at 5 µM;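 active = activation factor of 2 or more for CYP2C9 at a 5 µM dose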;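 also: 0 = sulfaphenazole-blocked wells and 1 = vehicle-only wells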
CYP2C19 act: activators of human cytochrome P450 2C19; 96,000 tested, under 10 active; P33261; AID 1025; recombinant CYP2C19, luciferin-H EGE luminescence; active compounds read high; 0 = fully inhibited enzyme, 1 = untreated enzyme; activation factor at 5 µM;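 active = activation factor of at least 2 at 5 µM in the primary screen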;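 also: 0 = wells with 2.5 mM tranylcypromine and 1 = vehicle-only wells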
CYP2C9 inhib: blocks human cytochrome P450 2C9. P11712. CYP2C9 Supersomes, luciferin-H conversion, luminescence. inhibition, % at 5 µM. 96,000 tested, 20% active. AID 777;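 active = blocking of liver enzyme CYP2C9 beyond about 50% at 5 µM, limit read from the data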
The depositor's hits bear a star; nt = no result shown.

SMILES | Cav3 T inh | CYP2C19 inhib | CYP2C9 act | CYP2C19 act | CYP2C9 inhib
COCc1nnc(NS(=O)(=O)c2c(C)cc(C)cc2C)s1 | 0.547 | 4.6 | 0.2 | 1 | 84.4*
O=S(=O)(c1ccccc1S(=O)(=O)N1CCCCC1)N1CCCCC1 | 0.371 | 10.7 | 0.9 | 0.9 | 6.5
CN1CCN(c2ccc(Cl)cc2NC(=O)C2COc3ccccc3O2)CC1 (stereo not drawn) | -4.54* | 11.0 | 0.6 | 0.9 | 37.6
CC[N+](CC)(CC)CC(=O)Nc1c(C)cccc1C | 0.145 | nt | nt | nt | nt
Cc1ccc(S(=O)(=O)c2c(N)n(CCN3CCOCC3)c3nc4ccccc4nc23)cc1C | 0.619 | 72.3* | 1 | 0.3 | 0.2
CCOc1cc(C#N)c(NC(=O)Cn2nnc3ccccc32)cc1OCC | -0.0107 | -7.7 | 0.9 | 1.1 | 11.6
c1ccc(Nc2ccc3c4c(cccc24)CC3)cc1 | -0.925 | nt | nt | nt | nt
CC(C)(C)c1nnc2sc(SCC(=O)c3cccs3)nn2c1=O | -0.451 | 26.4 | 0 | 0.7 | 95.5*
CCOC(=O)C[C@H]1c2cc(F)ccc2S(=O)(=O)N1Cc1ccc(OC)cc1 | -0.0548 | nt | nt | nt | nt
O=C(CNS(=O)(=O)c1cccc2nsnc12)NCc1ccc(Cl)cc1 | nt | 50.2* | 0.5 | 0.5 | 52.1*
CC(C)(C)CC(C)(C)NCC(O)COc1c(F)cc(Br)cc1F (stereo not drawn) | -5.66* | 9.3 | 1 | 0.9 | 1.9
CC(C)Oc1c(Cl)cc(CNC(C)(C)CO)cc1Cl | 0.968 | -4.0 | 1 | 1 | -3.5
Cn1c(=O)cc(SCC(=O)Nc2ccc3c(c2)OCO3)c2ccccc21 | -0.0194 | 9.5 | 1.7 | 0.9 | -67.9
COc1ccc(S(=O)(=O)Nc2ccc(S(=O)(=O)N3CCOCC3)cc2)cc1C | 0.704 | 76.2* | 0.1 | 0.2 | 92.7*
Cc1ccc2c(c1)nnn2C1CCN(S(=O)(=O)c2ccc(C(=O)NC3CCCC3)cc2)CC1 | 0.748 | 20.6 | 0.5 | 0.8 | 50.2*
CCOC(=O)c1ccc(NC(=O)CCc2nc(-c3ccccc3)no2)cc1 | -2.47 | 5.9 | 0.5 | 0.9 | 50.3*
CCOC(=O)CSc1nnc([C@H](Cc2ccccc2)NC(=O)OC(C)(C)C)o1 | -0.562 | 40.8 | 1 | 0.6 | 0.9
CCCCC(CC)CNC(=O)C1C2C=CC(C2)C1C(=O)O (stereo not drawn) | 0.933 | 4.8 | 0.9 | 1 | 5.0
O=C(O)c1cnn2c1NC(c1cccs1)CC2C(F)(F)F (stereo not drawn) | -0.245 | 7.7 | 0.9 | 0.9 | 14.9
N=C1C(c2nc(-c3ccc(F)cc3)cs2)=C(O)CN1Cc1ccc(Cl)cc1 | -0.0841 | 45.4 | 0.5 | 0.5 | 53.1*
CN(C)C(CNS(=O)(=O)c1ccc(Br)cc1)c1cccnc1 (stereo not drawn) | -0.977 | nt | nt | nt | nt
COC(=O)c1ccc(-c2ccco2)n1Cc1nc(-c2ccc(OC)c(OC)c2)oc1C | -1.62 | 14.0 | 0.6 | 0.9 | 44.5
COCCOC(=O)C1=C(N)OC2=C(C(=O)CC(C)(C)C2)C1c1cccnc1 (stereo not drawn) | 0.598 | 26.6 | 0.8 | 0.7 | 15.7
O=S1(=O)CC(O)C(N2CCCCC2)C1 (stereo not drawn) | 0.268 | nt | nt | nt | nt
C=CCn1c(SCC(=O)OC)nc2sc3c(c2c1=O)CCN(C)C3 | 1.4 | 59.8* | 0.8 | 0.4 | 23.2
SMILES | Cav3 T inh | CYP2C19 inhib | CYP2C9 act | CYP2C19 act | CYP2C9 inhib
CCC(C(=O)NC1CCCC1)N(Cc1ccco1)C(=O)Cn1nnc(-c2ccc(C)cc2)n1 (stereo not drawn) | -3.67* | 82.8* | 0.3 | 0.2 | 72.4*
COc1ccc(-c2nn(C)c(=O)c3ccccc23)cc1NS(C)(=O)=O | 1.1 | 46.9 | 0.5 | 0.5 | 50.8*
COC(=O)c1ccc(N2CCC(C)CC2)c(N)c1 | -0.346 | 60.1* | 0.5 | 0.4 | 47.9
CS(=O)(=O)N(CC(O)CON=C1c2ccccc2-c2ccccc21)c1ccc(F)cc1 (stereo not drawn) | 0.879 | 15.7 | 1.1 | 0.8 | -12.4
COc1ccc(-c2nn3c(COc4ccccc4)nnc3s2)cc1OC | nt | 28.4 | 0.4 | 0.7 | 57.5*
CC(Cc1ccccc1)NC(=O)C1CCCNC1=O (stereo not drawn) | 0.772 | -4.2 | 1 | 1 | 0.6
O=C(OCc1ccc(Cl)cc1)c1ccccc1C(=O)c1ccccc1 | nt | 72.1* | 0.7 | 0.3 | 29.1
CCOC(=O)c1sc(Nc2cccc(C)c2C)nc1C | nt | 11.2 | 0.3 | 0.9 | 70.3*
C=CCOC(=O)C1=C(C)NC(SCC(=O)N(CC)CC)=C(C#N)C1c1ccccc1 (stereo not drawn) | -1.35 | 97.3* | 0.1 | 0 | 89.7*
Cc1ccc(CSCCNC(=O)CCSc2ccccc2)cc1 | -1.36 | 26.2 | 0.3 | 0.7 | 65.1*

Screening data: PubChem BioAssay, several laboratories
